Experimental data published in PubChem BioAssay AID901 (National Center for Advancing Translational Sciences (NCATS), 2007).
Fewer than 10 of roughly 120,000 compounds were called active. Not shown: some 4% with an inconclusive outcome. Calls follow the shape of the dose curve; as a rule, active = well fitted curve in the direction sought with a large enough effect in the signal ratio (not every such curve was filed as active); inconclusive = small, poorly fitted or top-dose-only effect, or a change in a side signal; inactive = no such curve, though single readings can be large or run the other way; the % refers to the signal ratio. The list is a sample of the results.

The compounds below were run against Inositol monophosphatase 1 (Rattus norvegicus) (UniProt P97697) (assay: qHTS Assay for Identifying the Cell-Membrane Permeable IMPase Inhibitors). Conditions: CHO-M1 cells, HTRF TR-FRET ratio; series mostly up to 46.1 µM; inhibition (IP1 accumulation): at the top concentration.
From the text: NCGC IMPase Assay Overview
Lithium has been widely used for the treatment of bipolar disorder. But lithium has a narrow therapeutic index and it can cause side effects such as thirst, weight gain, tremor, polyuria and memory problems. Although the mechanism for lithium action in treatment of bipolar disorder is still not fully understood, inhibition of inositol monophosphatase (IMPase) and the subsequent depletion of the inositol pool in living cells have been implicated as the primary therapeutic benefit of lithium therapy. Therefore, a selective IMPase inhibitor with reduced side effects might be a good drug candidate to replace lithium for the treatment of bipolar disorder. Several IMPase inhibitors have been discovered previously. However, they are not suitable for therapeutic use because of their poor cell membrane penetrability or oral bioavailability; the development of new cell-permeable IMPase inhibitors is needed.
IMPase catalyzes the hydrolysis of inositol-1-phosphate (IP1) to release free inositol. Binding of an agonist to a Gq coupled GPCR results in the activation of PLC, which hydrolyzes the PIP2 to form inositol-1,4,5-trisphosphate (IP3) and diacyl glycerol (DAG). While DAG activates protein kinase C (PKC), IP3 triggers the elevation of intracellular free Ca2+. The IP3 is very rapidly inactivated by hydrolysis to IP2, IP1 and then inositol by a series of enzymes including IMPase. Free inositols are used for synthesis of PI and thus start another inositol cycle.
To identify new cell-permeable IMPase inhibitors, we developed a cell-based IMPase assay in which the cytosolic IP1 is measured by a time-resolved fluorescence resonance energy transfer (TR-FRET) assay. In this assay, an IP1 specific antibody is used to detect the labeled IP1 tracer. When the cell lysate contains the elevated IP1 due to the inhibition of IMPase, the TR-FRET between the labeled antibody and IP1 tracer is disrupted resulting in a reduction in the total signal. Since the TR-FRET is used, this cell-based assay is a homogenous assay without cell wash and medium change that is suitable for assay miniaturization and HTS.
NCGC IMPase Assay Protocol Summary
A Chinese hamster ovary (CHO) cell line stably expressing the M1 receptor (CHO-M1) was obtained from ATCC and maintained in F-12 Kaighn's media (Invitrogen, Carlsbad, CA, 21127) supplemented with 10 % FBS, 100 units/ml penicillin, 100 ug/ml streptomycin and 250 ug/ml geneticin at 37C, 5% CO2 in a humidified atmosphere. Before the assay, aliquots of cells were frozen and stored at -135C. The assay was performed in 1536-well format. Data are reported for both the ratio of the two emission wavelengths, and also for the component 'donor' channel, Em2=620. […] AC50 values were determined from concentration-response data modeled with the standard Hill equation.
IMPase 1536-well assay protocol:
(1) Plate 4 ul/well (2000 cells) of cell suspension from frozen CHO-M1 Cells in white, tissue culture treated 1536-well plates that are cultured at 37C, 5 % CO2 for 16 to 30 hours.
(2) Add 23 nl/well of compound in DMSO solution. The final titration for each compound was between 0.6 nM and 46 uM.
(3) Add 1 ul of carbachol (50 uM in stimulation buffer containing10mM HEPES, 1mM CaCl2, 0.5 mM MgCl2, 4.2 mM KCl, 146 mM NaCl, 5.5 mM glucose, 50mM LiCl, pH 7.4.
(4) Incubation at 37C, 5 % CO2 for 30 min.
(5) Add 1 ul/well of d2-conjugated IP1 (d2-IP1) and 1 ul/well of Eu+ cryptate conjugated anti-IP1 antibody (Eu+-Ab) prepared in the cell lysis buffer, both from the IP-One kit (Cisbio, MA).
(6) Incubate at room temperature for 10 minutes.
(7) Detect the assay plate (Ex = 320, Em1 =665 and Em2 620) in a ViewLux plate reader.
inositol monophosphatase, IMPase, IMPase inhibitor, lithium, bipolar disorder, IP-One, HTRF, qHTS, NIH roadmap, NCGC
Note: In the gene ID and protein GI references for this assay, rat IMPase is referenced instead of hampster as hamster accession numbers were not available.
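Also: plate controls were DMSO basal wells for no effect and reference inhibitor wells for full effect; higher means more IMPase inhibition seen as more IP1 and lower FRET ratio.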

Chain of Inositol monophosphatase 1 (Rattus norvegicus) (P97697 whole entry, looked up): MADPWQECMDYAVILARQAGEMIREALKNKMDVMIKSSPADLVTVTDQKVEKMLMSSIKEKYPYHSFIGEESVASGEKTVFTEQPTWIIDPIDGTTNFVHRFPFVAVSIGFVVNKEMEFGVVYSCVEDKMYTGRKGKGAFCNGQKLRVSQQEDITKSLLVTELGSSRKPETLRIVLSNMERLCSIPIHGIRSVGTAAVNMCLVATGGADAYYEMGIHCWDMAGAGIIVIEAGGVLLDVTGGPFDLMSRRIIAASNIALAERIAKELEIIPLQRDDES

Inhibition (IP1 accumulation), inactive:
CCCOc1ccc(NC(=O)C2OC3OC(C)(C)OC3C3OC(C)(C)OC23)cc1 (stereo not drawn) -8.83%, O=C(Nc1nnc(SCc2ccccc2Cl)s1)c1cccc([N+](=O)[O-])c1 -12%, CC1=C(C(=O)OCc2ccc(C)cc2)C(c2c(Cl)cccc2Cl)CC(=O)N1 (stereo not drawn) 4.36%, CC(C)Cn1c(-c2ccc(S(=O)(=O)N3CCOCC3)cc2)csc1=Nc1cc(Cl)ccc1Cl -9.89%, CN(Cc1cccs1)C(=O)Cc1c[nH]c2ccccc12 -0.545%, CCC(C)c1ccc2oc(-c3ccc(NC(=O)c4cc5ccccc5o4)cc3)nc2c1 (stereo not drawn) -5.88%, Cc1cc2nc(-c3ccc(NC(=O)c4cc5ccccc5o4)cc3)oc2cc1C -5.2%, COc1cc(C2c3c(oc4ccccc4c3=O)C(=O)N2c2nc(C)c(C)s2)ccc1O (stereo not drawn) 4.82%, COc1ccc(C)cc1N(CC(=O)N1CCC(C)CC1)S(=O)(=O)c1ccc(C)cc1 0.568%, Cc1ccc(-c2cc(C(F)(F)F)c(C#N)c(SCC(=O)Nc3ccccc3)n2)cc1 -10.8%, CN(C)c1ccc(/C=N/N(Cc2ccccc2)c2ccccc2)cc1 8.78%, CC(=O)NC1C(Oc2ccc(C)cc2)OC2COC(c3ccco3)OC2C1O (stereo not drawn) -1.45%, COCCNC(=O)CSc1nc(-c2ccccc2)[nH]c1-c1ccc(C)cc1 8.62%, CCOc1ccc(/C=N/NC(N)=S)cc1 -1.53%, O=C(CSc1nc(-c2cccc(F)c2)[nH]c1-c1ccccc1)Nc1ccc2c(c1)OCO2 9.1%, CCc1cccc(C)c1Nc1c(-c2ccc(N(C)C)cc2)nc2ncccn12 -1.76%, Cc1nnc(SCC(=O)N2CCOCC2)[nH]c1=O -4.89%, Cc1cc([N+](=O)[O-])ccc1NC(=O)C1CCCO1 (stereo not drawn) 23.4%, CCCn1c(NCc2ccc(N(CC)CC)cc2)nc2ccccc21 11.4%, COc1ccc(Cl)cc1NC(=O)NCC1CCN(Cc2ccccc2F)CC1 8.24%, Cc1cc2ccccc2n1CCNC(=O)c1ccc(F)cc1 -18.2%, CN(C)CCCO/N=C(\c1ccccc1)c1ccncc1 5.99%, CCCCNC(=O)CSc1nc2ccc(NC(=O)CSc3nnc(N)s3)cc2s1 4.12%, CCOC(=O)c1cc(NC(=O)c2ccc(F)cc2)c(=O)n2c1oc1ccccc12 -0.525%, Cn1c(=O)[nH]c(=O)c2c1nc(NCCc1ccccc1)n2Cc1ccc(F)cc1 6.25%, COc1ccc(NC(=O)c2ccco2)cc1NC(=O)COc1ccc(C)c(C)c1 4.71%, CCN(c1ccc(NC(=O)COC(=O)CCc2nc3ccccc3n2-c2ccccc2)cc1)C(C)C 5.12%, COC(=O)c1c(NC(=O)CN2C(=O)NC(CCc3ccccc3)C2=O)sc2c1CCCCC2 (stereo not drawn) -1.12%, Cn1c(=O)c2c(nc(NCCc3ccccc3)n2Cc2ccccc2Br)n(C)c1=O -7.14%, COc1ccccc1CNC(=O)CN1CCC(n2cnc3cc(F)ccc32)CC1 1.64%, Cc1ccc(NC2=C(c3ccc(C(F)(F)F)cc3)C(=O)c3ccccc32)cc1F 1.88%, CCOC(=O)c1cnc2c(C)cc(C)cc2c1Nc1ccc(N2CCOCC2)cc1 4.63%, CC(=O)Nc1ccc(Nc2c([N+](=O)[O-])cc(S(C)(=O)=O)cc2[N+](=O)[O-])cc1 -9.65%, COc1cccc(NC(=O)C(Sc2nc3ccccc3c(=O)n2CC(C)C)c2ccccc2)c1 (stereo not drawn) -4.66%, CC(C)c1ccc(S(=O)(=O)Nc2ccc(O)c(Sc3nc4ccccc4s3)c2)cc1 -5.6%, COc1ccc(CCNC(=O)CSc2nc(-c3ccc(OC)c(OC)c3)ccc2C#N)cc1 1.97%, COc1ccc(C(=O)COC(=O)CCCC(=O)Nc2cc(C(F)(F)F)ccc2Cl)cc1 10.4%, COc1cc(C(=O)N(Cc2ccc(C(C)C)cc2)C2CCS(=O)(=O)C2)cc(OC)c1OC (stereo not drawn) -0.255%, CCCC(=O)Nc1cc2nn(-c3ccccc3)nc2cc1C -6.42%, Cc1ccc2oc3c(c(=O)c2c1)C(c1ccc(O)cc1)N(Cc1ccc2c(c1)OCO2)C3=O (stereo not drawn) 2.16%, Cc1[nH]c2ccccc2c1/C=N/NC(=O)CNC(=O)c1ccc2c(c1)OCO2 6.43%, Cc1ccccc1NC(=O)CSC1=NCCN1 10.8%, COc1ccccc1OCCCn1c(-c2ccc(Cl)cc2)nc2ccccc2c1=O -4.11%, Cc1cc(C)c[n+](-c2nc3ccccc3nc2[N-]S(=O)(=O)c2cccs2)c1 -6.46%, CC1CCCN(Cc2c(O)ccc3c(=O)c(Oc4ccc(C(C)(C)C)cc4)c(C(F)(F)F)oc23)C1 (stereo not drawn) 2.45%, CCn1c(=O)c(=O)n(CC)c2cc(N3CCCCC3)c(NC(=O)c3cccc(F)c3)cc21 0.926%, COc1cccc(CNC(=O)CCc2nc(-c3ccc(C)cc3)no2)c1 -5.29%, COc1cc(OC)c(C2C=C(C(=O)O)Nc3ncnn32)cc1OC (stereo not drawn) 5.67%, CCCn1c(N)c(C(=O)CSc2nnc(-c3cccnc3)n2-c2ccc(C)cc2C)c(=O)[nH]c1=O -2%, CCCCCC(=O)NC(=S)NNC(=O)c1ccc([N+](=O)[O-])cc1 -4.24%, CCOC(=O)c1c(-c2ccc(OC)cc2)oc2ccc(OCc3ccc(C(=O)OC)cc3)cc12 -6.8%, CC(C)c1ccc(OCC(=O)N(Cc2ccc(N(C)C)cc2)C2CCS(=O)(=O)C2)cc1 (stereo not drawn) 0.605%, CCN(C(=O)Cn1cc(S(=O)(=O)N2CCN(c3ccccc3F)CC2)c2ccccc2c1=O)c1ccc(C)c(C)c1 8.07%, Cc1nn(Cc2ccc(Cl)cc2)c(Cl)c1/C=N/NC(=O)CNc1ccccc1F -3.36%, CC(C)(C)c1ccc(C(=O)NCc2nnc(SCC(=O)N3CCCc4ccccc43)n2-c2ccccc2)cc1 2.68%, COc1ccccc1N1CCN(CC(=O)NC(=O)NCc2ccco2)CC1 -2.3%, CC(=O)N1CCN(CC(=O)Nc2ccc(SC(F)F)cc2)CC1 -0.734%, Cc1ccc(Cl)cc1NC(=O)/C(C#N)=C\c1cn(Cc2ccc(F)cc2)c2ccccc12 -9.06%, COc1ccc(NS(=O)(=O)c2ccc(NC(=S)NC(=O)/C=C/c3ccc(C)cc3)cc2)nn1 -8.66%, N#CCOc1ccc(C2=NO[C@@H]3[C@@H]4C[C@@H]([C@H]5C(=O)N(c6ccc7c(c6)OCO7)C(=O)[C@@H]45)[C@H]23)cc1 10.3%, Cc1ccc(S(=O)(=O)c2nc(-c3cccs3)oc2N2CCCCC2)cc1 5.35%, CCCCn1c(=O)c(CCC(=O)OCC(=O)Nc2ccc(C)c(Cl)c2)nc2ccccc21 8.38%, Cc1c(Cl)cccc1NC(=O)Cn1cc(C(=O)c2cccs2)c2ccccc21 3.52%, O=C(CCc1ccc(S(=O)(=O)N2CCOCC2)cc1)NN=C1CCCCCCC1 0.0166%, Cc1ccc(CN2C(=O)SC(Nc3ccccc3)C2=O)cc1 (stereo not drawn) 4.55%, COc1ccc(CCNC(=O)/C(C#N)=C2\N=C(NC(=O)c3cccs3)c3ccccc32)cc1 -5.67%, CCc1c(C)sc(NC(=O)C2c3ccccc3Oc3ccccc32)c1C(=O)OC(C)C 8.78%, COc1ccc(/C(C)=N/Nc2cc(C(F)(F)F)ccc2Cl)c(OC)c1 9.11%, Cc1ccccc1-c1nc2cc(NC(=O)c3cccc(OCCC(C)C)c3)ccc2o1 -1.42%, CCCc1c(C)nc2c(Br)cccc2c1Cl -4.07%, CCCCCNC(=O)c1cccnc1SCC(=O)Nc1ccccc1OC -11.3%, CCOc1ccc(S(=O)(=O)N(CC(=O)NCCSCc2ccc(C)cc2)c2ccccc2)cc1 0.0904%, Cc1ccc(C)c(N2CCN(Cc3nnc(-c4ccccc4)o3)CC2)c1 0.756%, COC(=O)Cc1ccc(NC(=S)NCc2ccc(Cl)cc2)cc1 5.56%, CCOc1cccc2c1N[C@@H](c1ccc(C(=O)O)cc1)[C@H]1CC=C[C@@H]21 -3.86%, NC(=S)N/N=C/c1coc2cc(Cl)ccc2c1=O -0.625%, CCc1ccc2oc(-c3ccc(NC(=O)c4cc5ccccc5o4)cc3)nc2c1 -1.73%, CCOc1ccc(C2CC(=O)c3c([nH]c(C(=O)OCc4ccccc4)c3C)C2)cc1 (stereo not drawn) 3.71%, Cc1ccc(C)c(NC(=O)C(OC(=O)c2ccc(C)s2)c2ccccc2)c1 (stereo not drawn) -14%, CCOc1ccc(NC(=O)c2c(NC(=O)Cc3ccccc3)sc3c2CCC(C)C3)cc1 (stereo not drawn) -6.95%, Cc1ccc(NC(=O)C(=O)NCc2ccc(/C=N/NC(=O)c3c(C)nc4cc(C)ccn34)o2)cc1 1.32%, Cc1ccc(C)c(OCC(=O)Nc2sc3c(c2C#N)CCCC3)c1C -2.87%, Cc1nc(SCC(=O)Nc2ccc(C(=O)O)cc2)n[nH]1 -6.55%, CCOC(=O)c1c(NC(=S)NC(=O)/C=C/c2cccs2)sc(C)c1C 14.1%, CCCOC(=O)c1c(NC(=O)c2cc3nc(-c4ccc(OC)cc4)cc(C(F)(F)F)n3n2)sc2c1CCCC2 -5.29%, Cc1cccc(-c2nnc(SCC(=O)N3CCCc4ccccc43)o2)c1 6.23%, CCOC(=O)/C(C#N)=C/c1ccc(N2CCN(Cc3ccccc3)CC2)cc1 -6.85%, CCOc1ccc(S(=O)(=O)Nc2ccc3oc4c(c3c2)CC(C)CC4)cc1 (stereo not drawn) -1.93%, Cc1ccc(CSCC(N)C(=O)O)cc1 (stereo not drawn) -9.45%, CCC1=Nc2cc(C(=O)NCC(C)c3ccccc3)ccc2Sc2ccc(C)cc21 (stereo not drawn) 8.49%, CCOC(=O)c1ccc(NC(=O)c2ncn(-c3ccccc3)n2)cc1 -8.15%, COCCNC(=O)c1ccc(N2CCC3(CC2)OCCO3)c([N+](=O)[O-])c1 -6.33%, O=C(Nc1ccc2oc(-c3ccc(O)c(Br)c3)nc2c1)c1cc2ccccc2o1 0.3%, Cc1c(NS(=O)(=O)c2ccc(NC3CCCC3)c([N+](=O)[O-])c2)c(=O)n(-c2ccccc2)n1C -7.88%, O=C(CCS(=O)(=O)c1cc(Br)cc2c1N(C(=O)C1CC1)CC2)Nc1ccc(Br)cc1F 2.33%, COc1ccc(OC)c(/C=C/C(=O)OCC(=O)Nc2ccc3c(c2)OCCO3)c1 -17.1%, COc1cccc(N=C2SC(C(=O)Nc3cccc(Cl)c3)CC(=O)N2C)c1 (stereo not drawn) -10.3%, COc1ccc([N+](=O)[O-])cc1NC(=O)c1ccc(N(Cc2ccccc2C)S(C)(=O)=O)cc1 -3.56%
